PubChem BioAssay (NCI)
This is part of a sample that, as a whole, favours compounds with a hit. Of some 83,000 tested, about 20% had one in any assay.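 Single-dose data. Exposure time 48 hours. Values below 10 considered active.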 A number with no mark means an inactive call. Activity calls are given as the source filed them.

Experiments:
Assay in all cases: NCI-60 one-dose screen, 48 h (100 = growth as untreated, 0 = no growth, -100 = all killed)
Details in all cases: 10 µM unless noted
DU-145 prostate = test system: DU-145 prostate
K-562 leukemia = test system: K-562 leukemia
MALME-3M melanoma = test system: MALME-3M melanoma
MDA-MB-231 breast = test system: MDA-MB-231 breast
RXF 393 renal = test system: RXF 393 renal
SF-268 CNS = test system: SF-268 CNS
SF-295 CNS = test system: SF-295 CNS
SF-539 CNS = test system: SF-539 CNS
UACC-257 melanoma = test system: UACC-257 melanoma
M14 melanoma = test system: M14 melanoma
HCT-15 colon = test system: HCT-15 colon
HT29 colon = test system: HT29 colon
SNB-75 CNS = test system: SNB-75 CNS
SNB-19 CNS = test system: SNB-19 CNS
U251 CNS = test system: U251 CNS
PC-3 prostate = test system: PC-3 prostate
SK-MEL-5 melanoma = test system: SK-MEL-5 melanoma
UACC-62 melanoma = test system: UACC-62 melanoma
LOX IMVI melanoma = test system: LOX IMVI melanoma
SK-MEL-28 melanoma = test system: SK-MEL-28 melanoma

| SMILES | growth (DU-145 prostate) | growth (K-562 leukemia) | growth (MALME-3M melanoma) | growth (MDA-MB-231 breast) | growth (RXF 393 renal) | growth (SF-268 CNS) | growth (SF-295 CNS) | growth (SF-539 CNS) | growth (UACC-257 melanoma) | growth (M14 melanoma) | growth (HCT-15 colon) | growth (HT29 colon) | growth (SNB-75 CNS) | growth (SNB-19 CNS) | growth (U251 CNS) | growth (PC-3 prostate) | growth (SK-MEL-5 melanoma) | growth (UACC-62 melanoma) | growth (LOX IMVI melanoma) | growth (SK-MEL-28 melanoma) |
| --- | --- | --- | --- | --- | --- | --- | --- | --- | --- | --- | --- | --- | --- | --- | --- | --- | --- | --- | --- | --- |
| NC(=O)NS(=O)(=O)c1ccc(N2N=C(C(F)(F)F)CC2c2cc(C(F)(F)F)cc(C(F)(F)F)c2)cc1 (centres undefined) | 85.1% | 57.7% | 87.4% | 91.6% | 11.8% | 67.8% | 68.6% | 89.5% | 31.5% | 79.7% | 62.9% | 70.4% | 68.1% | 85% | 74.6% | 16.2% | 75.5% | 82.7% | 78.6% | 84.8% |
| COc1cnc2c(c1)C(=O)c1c-2n(CCCN2CCCC2)c(=O)c2cc(F)ccc12 | -1.81% (active) | -45.1% (active) | -71.9% (active) | 23% | -81% (active) | 12.1% | -20.4% (active) | -39.3% (active) | -12.2% (active) | 2.05% (active) | -18.9% (active) | -31.2% (active) | -18.9% (active) | 19.7% | -19% (active) | 9.68% (active) | -95.9% (active) | -27.8% (active) | -69.7% (active) | 27.4% |
| COc1ccc2nc(-c3ccc(Cl)cc3)cc(-c3nnc(SCC(=O)Nc4ccc(C(C)=O)cc4)n3-c3ccccc3)c2c1 | 105% | 104% | 92.9% | 86.8% | 102% | 87.3% | 102% | 85.4% | 110% | 93.8% | 101% | 78.6% | 81% | 105% | 101% | 87.3% | 103% | 97.7% |  | 107% |
| O=C1C(=O)/C(=C/c2ccccc2)CCCCCC/C1=C/c1ccccc1 | 64.6% | 4.05% (active) | 90.9% | 96.2% | -11.6% (active) | 60.6% | 76.5% | 103% | 75.3% | 50% | 32.2% | -25.6% (active) | 68% | 67.9% | 11% | 55.4% | 88.2% | 79.6% |  | 94.9% |
| COc1cc(/C=C\C(C)=N\Nc2ccccc2)ccc1O | 102% | 56.1% | 127% | 76.8% | 108% | 76.4% | 85.5% | 88.1% | 79.2% | 97.5% | 75.4% | 108% | 98.7% | 103% | 90.5% | 67.2% | 95% | 69.8% |  | 120% |
| CC[C@H]1CN2CCc3cc(OC)c(OC)cc3C2C[C@@H]1CC1NCCc2cc(OC)c(OC)cc21 (some centres undefined) | -31.6% (active) | -6.17% (active) | -58.1% (active) | -45.5% (active) | -42.9% (active) | -25.6% (active) | -29.2% (active) | -59.7% (active) | -27.8% (active) | -82.9% (active) | -18% (active) | -14.5% (active) | -52.2% (active) | -6.47% (active) | -10.2% (active) | -12% (active) | -88.7% (active) | -82% (active) |  | -14.4% (active) |
| Nc1nc(NC2CC2)c2ncn(C3C=CC(CO)C3)c2n1 (centres undefined) | 126% | 84.2% | 105% | 98.5% | -4.67% (active) | 126% | 106% | 118% | 100% | 116% | 107% | 101% | 117% | 112% | 102% | 119% |  | 83.6% | 103% | 118% |
| Cc1ccc2nc(-c3ccc(N(C)C)c(Br)c3)cn2c1 | 93.7% | 29% | 116% | 92.9% | 62.8% | 78.2% | 90.5% | 65.9% | 90.7% | 78.6% | 33.9% | 72.8% | 103% | 99.4% | 49.1% | 53.7% |  | 66.6% | 56.3% | 93.3% |
